The panel holds about 83,000 compounds, 20% with a hit somewhere; the sample as a whole holds those more often.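 Plates (96-well) were seeded with cells, treated with compound at one concentration, and incubated for 48 hours before percent growth was determined.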 The source made the active and inactive calls. The calls were made as follows: active = growth percent below 10; inactive = the rest.
Key:
Assay in all cases: NCI-60 one-dose screen, 48 h (100 = growth as untreated, 0 = no growth, -100 = all killed)
Settings in all cases: 10 µM unless noted
[1] = tested on: SR leukemia
[2] = tested on: RPMI-8226 leukemia
[3] = tested on: OVCAR-8 ovarian
[4] = tested on: OVCAR-5 ovarian
[5] = tested on: SK-OV-3 ovarian
[6] = tested on: IGROV1 ovarian
[7] = tested on: OVCAR-3 ovarian
[8] = tested on: NCI/ADR-RES ovarian
[9] = tested on: HS 578T breast
[10] = tested on: OVCAR-4 ovarian

Measured: growth

Cn1cc(-c2nc(-c3c[nH]c4ncccc34)cs2)c2cc(F)ccc21
active: [8] 8.92%
inactive: [1] 13.7% | [2] 36.4% | [3] 51.4% | [4] 21.4% | [5] 55.9% | [6] 26.5% | [7] 21%

COc1ccc(/C=C/C(=O)c2ccc([N+](=O)[O-])cc2)cc1
inactive: [1] 85.4% | [2] 78.9% | [3] 105% | [4] 111% | [5] 103% | [6] 105% | [7] 113% | [9] 106% | [8] 106%

CC1(C)C(=O)/C(=C\c2cccnc2)C[C@]2(C)[C@H]3CC[C@@H]4[C@@H](C(=O)/C=C/c5ccncc5)CC[C@@]4(C)[C@]3(C)CC[C@@H]12
active: [1] 5.46% | [2] -7.22% | [6] -28.1% | [7] -48.6%
inactive: [3] 19.5% | [10] 18.9% | [5] 64.2% | [9] 31.7%

Cc1ccc(Nc2c(C(N)=O)cnc3ccc(S(=O)(=O)Nc4cc(C)on4)cc23)cc1
inactive: [1] 101% | [2] 103% | [3] 97.9% | [4] 99.5% | [5] 107% | [6] 101% | [7] 103% | [9] 104% | [8] 101%

CC1c2ccccc2N(S(=O)(=O)c2ccccc2)C1C (stereo not drawn)
inactive: [1] 34.8% | [2] 91.9% | [3] 103% | [4] 108% | [5] 91.2% | [6] 92.4% | [7] 98.1% | [9] 92.7% | [8] 70.4%

Oc1ccccc1/C=N\NC(=S)Nc1ccc(F)cc1
inactive: [1] 11.5% | [2] 41.1% | [3] 21.9% | [4] 55% | [5] 33.8% | [6] 20% | [7] 34.4% | [9] 32.5%

Brc1ccc2[nH]cc(-c3nc(-c4c[nH]c5ncccc45)cs3)c2c1
inactive: [2] 39.9% | [3] 46.3% | [4] 63.7% | [5] 55% | [6] 23.1% | [7] 52.4% | [9] 71.8%
active: [1] 9.23%

CC(=O)O[C@H]1CC[C@@]2(C)[C@@H](CC[C@@H]3[C@@H]2CC(=O)[C@@]2(C)[C@H]3C[C@@H](C3CCCC3=O)[C@@H]2C(C)=O)C1 (stereo partly drawn)
inactive: [1] 87.9% | [2] 91.2% | [3] 98.9% | [4] 107% | [5] 107% | [6] 98.1% | [7] 115% | [9] 108% | [8] 104%

C#Cc1cc2c(N)c(C(=O)c3cc(OC)c(OC)c(OC)c3)[nH]c2cc1OC
active: [1] 7.33% | [7] 0.789% | [9] 1.91%
inactive: [2] 26.7% | [3] 47.8% | [4] 37.5% | [5] 28.8% | [6] 32.6% | [8] 21.9%

CC(=O)O[C@@H]1CCN2C(=O)N(C)c3ccccc3[C@@H]2C1
inactive: [1] 93.3% | [2] 104% | [3] 109% | [10] 107% | [5] 101% | [6] 105% | [7] 122% | [9] 116% | [8] 104%

COc1ccc(C(=O)c2cc(OC)c(OC)c(OC)c2)cc1/C=C/C(=O)c1cc(OC)c(OC)c(OC)c1
inactive: [1] 43.2% | [2] 67% | [3] 86.7% | [4] 88.7% | [5] 105% | [6] 95.9% | [7] 99.3% | [9] 82.4% | [8] 81.1%

COc1cc2[nH]c(C(=O)c3cc(OC)c(OC)c(OC)c3)c(N)c2cc1C#CC1CC1
active: [7] 2.8% | [9] -1.8%
inactive: [1] 13.4% | [2] 47.6% | [3] 55.7% | [4] 38.4% | [5] 32.4% | [6] 42.1% | [8] 27.7%

O=C(N/N=C\c1ccccc1O)C1CC1
inactive: [1] 104% | [2] 107% | [3] 93.5% | [4] 117% | [5] 101% | [6] 95% | [7] 102% | [9] 115% | [8] 92.8%

CC(C)=CCC/C(C)=C/CC/C(C)=C/CC/C(C)=C/CSC[C@H](NC(=O)CCCCCN1CCN(C)CC1)C(=O)NC1CCCCC1
active: [1] 2.5%
inactive: [2] 63.4% | [3] 90.3% | [4] 85% | [5] 96.5% | [6] 80.6% | [7] 91.1% | [9] 95.7% | [8] 86.9%

O=C(N/N=C\c1c(O)ccc2ccccc12)C1CC1
active: [7] 1.02% | [8] 9.42%
inactive: [1] 18.3% | [2] 40.4% | [3] 33.1% | [4] 90.9% | [5] 44.9% | [6] 24.3% | [9] 74.6%

O=C(/C=C/c1cccc(O)c1)c1ccccc1O
inactive: [1] 36% | [2] 28% | [3] 92.9% | [4] 99.4% | [5] 107% | [6] 66.7% | [7] 93.5% | [9] 86.9% | [8] 86.6%

Cc1nnc2nc(N)[nH]n2c1=O
inactive: [1] 78.9% | [2] 106% | [3] 98.8% | [10] 99.4% | [5] 112% | [6] 103% | [7] 104% | [9] 112%

O=[N+]([O-])c1cccc(/C=N\Nc2ccccc2)c1
inactive: [1] 89.6% | [2] 86.5% | [3] 63.8% | [4] 74.7% | [5] 95.8% | [6] 60.1% | [7] 73.1% | [9] 71.7%

CC(CNc1nc(Nc2ccc(Cl)c(Cl)c2)nc(C(Cl)(Cl)Cl)n1)N(C)C (stereo not drawn)
inactive: [4] 33.7% | [5] 25.9%
active: [1] -42.6% | [2] -12.5% | [3] -50.8% | [6] -5.99% | [7] -67.8% | [9] -20.8% | [8] -23.6%

Cn1cc(-c2nc(-c3c[nH]c4ncccc34)cs2)c2ccccc21
inactive: [1] 40% | [2] 64% | [3] 101% | [4] 49.1% | [5] 95.5% | [6] 51% | [7] 77.7% | [9] 103% | [8] 74.4%

Cn1cc(-c2csc(-c3cn(C(=O)OC(C)(C)C)c4ccc(Br)cc34)n2)c2cccnc21
inactive: [1] 58% | [2] 84.5% | [3] 70.7% | [4] 95.5% | [5] 98.7% | [6] 93.2% | [7] 98.3% | [9] 94.7% | [8] 82.5%

CCOc1ccc(NC(=O)c2ccccc2-c2ccccc2C(=O)O)cc1
inactive: [1] 89.7% | [2] 101% | [3] 111% | [4] 98.6% | [5] 109% | [6] 110% | [7] 110% | [9] 103% | [8] 108%

COc1cc(C(=O)/C=C/c2cc(-c3ccc4c(c3)OCO4)n[nH]2)cc(OC)c1OC
inactive: [4] 57.6% | [10] 27.7% | [5] 60.8% | [6] 64.8%
active: [1] -25.3% | [2] -42.4% | [7] -17.8% | [8] -13.5%

O=c1c2sc3ncc(Br)cc3c2ncn1-c1cccc(Cl)c1
inactive: [1] 76.6% | [2] 75.1% | [4] 94.6% | [5] 67.6% | [6] 83.9% | [8] 80.8%
active: [10] -25.9%

COc1cc(-c2cc(-c3nc4ccc(F)cc4[nH]3)[nH]n2)cc(OC)c1OC
active: [2] -37.3% | [10] -2.29% | [8] -6.05%
inactive: [1] 12.6% | [4] 88.5% | [5] 13.3% | [6] 43.6% | [7] 24%

COc1ccc2nc(-c3cc(-c4cc(OC)c(OC)c(OC)c4)n[nH]3)[nH]c2c1
active: [2] -50.6% | [10] -21.9% | [7] -29% | [8] -0.97%
inactive: [1] 13.8% | [4] 58.8% | [5] 33.8% | [6] 18.7%

COc1ccc(-n2c(/C=C/c3ccc(O)c(OC)c3)cc(/C=C/c3ccc(O)c(OC)c3)nc2=O)cc1
inactive: [1] 14.2% | [2] 21.4% | [4] 112% | [10] 62.5% | [5] 62.3% | [6] 63.5% | [7] 41.4% | [9] 62.5% | [8] 84.3%

COc1ccc(-c2cc(-c3cccs3)n(N=O)c(=O)c2C#N)cc1
inactive: [1] 114% | [2] 88.4% | [4] 94.4% | [10] 100% | [5] 105% | [6] 100% | [7] 123% | [9] 101% | [8] 102%

N#CC1=C(N)Oc2c(c(N)nn2-c2ccccc2)C1c1ccc(Cl)cc1Cl (stereo not drawn)
inactive: [1] 97.3% | [2] 94.4% | [4] 98.2% | [10] 95.7% | [5] 92.5% | [6] 101% | [7] 110% | [9] 101% | [8] 100%

C=C1C(=O)O[C@H]2[C@H]1CC/C(Cn1cc(-c3ccc(OC)cc3)nn1)=C\CC[C@@]1(C)O[C@@H]21
active: [1] -10.8% | [2] -33.3% | [6] -51.1% | [7] -83.9%
inactive: [4] 17.2% | [10] 27.4% | [5] 120% | [9] 75.6% | [8] 24.7%

O=c1c(CNc2ccc(S(=O)(=O)Nc3ncccn3)cc2)coc2ccccc12
inactive: [1] 100% | [2] 73.1% | [4] 96.3% | [10] 104% | [5] 98.7% | [6] 95.2% | [7] 111% | [9] 102% | [8] 104%

— PubChem BioAssay (NCI)
